Assay results taken from paper PMC4336329 (PLoS ONE, 2015).
Out of some 310,000 compounds screened, about 14,000 (4.5%) showed an effect of 50% or more. The effect is printed as a negative number. Shown is part of a subset that was picked to be rich in strong results.

target: human ether-à-go-go-related gene (hERG) potassium channel (human, UniProt Q12809); assay: primary screen, population patch clamp on CHO cells stably expressing hERG; higher = less effect of the substance
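Also: peak tail current of the secondary pulse compared with the same well before compound.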

human ether-à-go-go-related gene (hERG) potassium channel, sequence (Q12809 whole entry, looked up): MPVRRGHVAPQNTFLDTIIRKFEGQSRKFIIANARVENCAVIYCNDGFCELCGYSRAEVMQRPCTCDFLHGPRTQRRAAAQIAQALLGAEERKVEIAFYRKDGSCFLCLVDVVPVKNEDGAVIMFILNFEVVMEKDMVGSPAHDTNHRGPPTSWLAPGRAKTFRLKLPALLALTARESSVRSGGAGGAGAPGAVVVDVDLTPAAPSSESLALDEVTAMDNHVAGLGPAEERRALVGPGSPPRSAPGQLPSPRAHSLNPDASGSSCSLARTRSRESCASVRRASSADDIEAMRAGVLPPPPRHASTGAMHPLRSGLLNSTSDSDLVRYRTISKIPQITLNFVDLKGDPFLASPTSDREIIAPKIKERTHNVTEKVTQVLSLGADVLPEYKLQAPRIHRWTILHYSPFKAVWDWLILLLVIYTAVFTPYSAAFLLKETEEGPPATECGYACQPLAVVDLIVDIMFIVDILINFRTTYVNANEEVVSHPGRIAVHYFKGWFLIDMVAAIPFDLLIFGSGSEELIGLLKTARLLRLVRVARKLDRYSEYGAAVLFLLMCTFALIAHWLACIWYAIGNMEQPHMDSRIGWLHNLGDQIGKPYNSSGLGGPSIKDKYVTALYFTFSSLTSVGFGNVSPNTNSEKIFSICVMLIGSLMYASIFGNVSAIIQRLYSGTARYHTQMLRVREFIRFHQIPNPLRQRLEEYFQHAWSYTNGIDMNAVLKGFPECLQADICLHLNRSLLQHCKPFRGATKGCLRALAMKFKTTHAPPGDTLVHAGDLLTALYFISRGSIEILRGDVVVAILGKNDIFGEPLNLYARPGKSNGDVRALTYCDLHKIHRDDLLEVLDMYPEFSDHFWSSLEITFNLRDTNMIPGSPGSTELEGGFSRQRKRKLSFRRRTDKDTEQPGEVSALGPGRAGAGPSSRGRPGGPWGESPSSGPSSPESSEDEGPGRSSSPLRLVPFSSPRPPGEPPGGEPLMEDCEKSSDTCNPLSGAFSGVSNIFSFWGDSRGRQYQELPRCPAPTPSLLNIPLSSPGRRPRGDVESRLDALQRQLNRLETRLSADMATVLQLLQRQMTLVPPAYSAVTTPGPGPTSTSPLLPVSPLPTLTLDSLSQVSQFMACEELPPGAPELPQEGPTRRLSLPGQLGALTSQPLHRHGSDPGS

SMILES	hERG current change (%, negative = inhibition) at 10uM
O=C(Cn1nc(C(=O)O)c2ccccc2c1=O)Nc1ccc(F)cc1	8.44%
CCCNC(=O)Cc1c(C)n(C(=O)c2ccc(Cl)cc2)c2ccc(OC)cc12	14.6%
CC(=O)Nc1ccc(S(=O)(=O)N(Cc2cccnc2)Cc2cc3ccccc3[nH]c2=O)cc1	11.4%
Cl.OCCN1CCN(CC(O)COCc2ccc3c(c2)OCO3)CC1 (centres unmarked)	-1.01%
Cc1cc2nnc(SCC(=O)Nc3cccc(S(=O)(=O)N4CCOCC4)c3)n2c2ccccc12	-14.4%
COc1ccc([N+](=O)[O-])cc1NC(=O)Nc1ccccc1	10.3%
COc1ccc(/C(N)=N/O)cc1O	5.51%
COc1ccccc1NS(=O)(=O)c1ccc(C)c(NC(=O)C2CCCO2)c1 (centres unmarked)	4.4%
CCOC(=O)C1(CCOc2ccccc2)CCN(Cc2ccc(OCCO)cc2)CC1	-77.9%
O=C(C1CCC1)N1CCC(O)(c2cccc(F)c2)CC1	14.6%
c1ccc2c(c1)[nH]c1c(NCC3CCCO3)ncnc12 (centres unmarked)	11%
CCc1nn(CC(=O)NCCCc2ccccc2)c(=O)c2cc3cc(F)ccc3n12	1.58%
O=C(NCCc1ccccc1)C1CCN(C2CCN(Cc3ccco3)CC2)CC1	-62.7%
COc1ccc(-c2nc(NC(=O)C3CC(=O)N(Cc4ccco4)C3)sc2C)cc1 (centres unmarked)	-34.3%
COc1ccccc1CCC(=O)Nc1nc2ccccc2[nH]1	15.7%
COC(=O)/C(=C\Nc1ccc(Cl)cc1Cl)NC(=O)c1ccc(OC)cc1	5.27%
Cc1nn(Cc2ccccc2)c(C)c1NC(=O)CCCn1nc([N+](=O)[O-])c(Cl)c1C	-43%
CCCC12CN3CC(C)(CN(C1)C3c1ccc([N+](=O)[O-])o1)C2=O (centres unmarked)	-19.6%
CC1CCCN(CCCNC(=O)c2cc3c(s2)-c2ccccc2OC3)C1 (centres unmarked)	-76.4%
CCC1c2ccc(C)n2CCN1C(=O)Nc1ccccc1OC (centres unmarked)	9.92%
O=C(NC1CCSc2ccccc21)c1cc([N+](=O)[O-])ccc1N1CCOCC1 (centres unmarked)	-57.8%
O=C(CC1SC(=O)N(Cc2ccccc2Cl)C1=O)Nc1nccs1 (centres unmarked)	-5.31%

SMILES	hERG current change (%, negative = inhibition) at 10uM
CCN(C(=O)COC(=O)c1cccnc1Nc1cccc(C(F)(F)F)c1)C1CCS(=O)(=O)C1 (centres unmarked)	-51%
CCOC(=O)C1(Cc2ccccc2C(F)(F)F)CCN(C2CCSC2)CC1 (centres unmarked)	-25.2%
CCCCCc1cc(=O)oc2c(C(CCN3CCCCC3)c3ccc(OC)cc3)c(OC)cc(OC)c12 (centres unmarked)	-59.1%
CC1(OC(=O)CCc2ccccc2)C(=O)C=C2C=C(c3ccc(C#N)cc3)N(CC3CC3)C=C2C1=O (centres unmarked)	-44.6%
O=C(CCC1CCN(C(=O)c2cncs2)CC1)Nc1ccccc1	-4.83%
COc1ccc(C(=O)Nc2c3c(nn2C(C)(C)C)CS(=O)(=O)C3)cc1OC	13.1%
CCc1cccc2c(C(=O)COC(=O)C3=NNC(=O)CC3)c[nH]c12	-51.6%
CC(=O)C(Sc1nc(N(C)C)nc(N(C)C)n1)C(=O)Nc1ccccc1 (centres unmarked)	-3.04%
Cc1nc2ncnn2c(Nc2ccc3c(c2)OCO3)c1Cc1ccccc1	-55.1%
COc1ccc(/C=N/Nc2cc(C)nc3c(C)cccc23)cc1	-57.5%
Cc1c(NC(=O)c2cccs2)c(=O)n(-c2ccccc2)n1C	3.8%
COc1ccc(CCN(C)C2CCCN(S(=O)(=O)N(C)C)C2)cc1OC (centres unmarked)	-8.26%
Cc1ccc(S(=O)(=O)N2CCN(C(=O)c3ccccc3)CC2)cc1	-31%
COc1cccc(CNCCO)c1OCc1ccccc1Cl.Cl	-8.68%
O=C(CCN1C(=O)/C(=C/c2cccc(Br)c2)SC1=S)NNC(=O)c1cccnc1	6.24%
CC1CCC(C(C)C)C(OCC(O)CNC(C)c2ccccc2)C1.Cl (centres unmarked)	0.875%
CCN(C(=O)Cn1nc(C)c([N+](=O)[O-])c1C)C1CCS(=O)(=O)C1 (centres unmarked)	24.1%
Cc1ccc(-c2nn(-c3cccc(F)c3)cc2CN2CCN(c3ccccn3)CC2)o1	-26.5%
Br.C=CCn1c(C)csc1=Nc1ccc(C(=O)O)cc1	13.5%
O=C(c1cccn2c(=O)c3ccc(Cl)cc3nc12)N1CCC2(CC1)OCCO2	-11.2%
CCNc1nc(=S)nc(NC(C)C)[nH]1	29.6%
NCC/C=C1/c2ccccc2CSc2ccccc21.O=C(O)/C=C\C(=O)O	-3.76%
